Sampled rows, rich in hits. Any-hit rate of the full collection: about 20%.
Pf growth 96h = Primary qHTS for delayed death inhibitors of the malarial parasite plastid, 96 hour incubation; Potency, µM (doses to about 28.7 µM), inactives show at the top dose activity change, negative = inhibition, hits mostly inhibitors; P. falciparum luciferase reporter growth, 96 h; 6.9% of 320,000 active; further: potency means the concentration at half of the fitted maximal effect; on the % scale 0 is the no-effect control and ±100 the full control effect
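Infected RBCs, 2% Hct / 0.05% parasitemia final; luciferase-reporter P. falciparum; cpd 96 h, 37 C, 5% CO2; luciferase detection reagent; luminescence.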
Shiga inhibitor = A qHTS for Small Molecule Inhibitors of Shiga Toxin; Vero cells, Shiga toxin protein synthesis inhibition reporter; inhibition, % at 38.7 µM; 9.2% of 290,000 active; AID 2315, 2010; in the data active means inhibition mostly above about 28%, no sharp cut-off; inactive means mostly below about 43%; further: 0% is about no effect
Pf growth 48h = Primary qHTS for delayed death inhibitors of the malarial parasite plastid, 48 hour incubation; 5.9% of 310,000 active; P. falciparum luciferase growth in erythrocytes, 48 h; Potency, µM (series often up to 28.7 µM), inactives show top-dose activity change, negative = inhibition, usual class: inhibitors; further: potency means the concentration at half of the fitted maximal effect; on the % scale 0 is the no-effect control and ±100 the full control effect
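Erythrocytes infected with P. falciparum carrying an integrated firefly luciferase reporter (2% hematocrit, 0.1% parasitemia final) were exposed to compounds in RPMI 1640 with 0.5% Albumax at 37 C, 5% CO2. Growth inhibition was scored as reduced luminescence.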
HCMV inh = qHTS Assay for inhibitors of the human cytomegalovirus (HCMV) | AID 1259415, 2018 | 4.5% of 410,000 active | HFF cells, HCMV-luciferase reporter, 72 h; active compounds read low | activity change, negative = inhibition, % at 57.5 µM; in the data active means activity change below about -60%; inconclusive means no clear call, values can overlap the other calls; inactive means above about -39%; further: on the % scale 0 is the no-effect control and ±100 the full control effect
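Two compound doses tested in HFFs infected with HCMV-luciferase, MOI 1 PFU/cell, 72 h at 37C. Lysate luminescence read with OneGlo; data normalized against buffer-only and 10uM Salinomycin inhibitor controls.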
Cycloheximide cs = Cycloheximide Counterscreen for Small Molecule Inhibitors of Shiga Toxin | AID 2314, 2010 | 12% of 300,000 active | cell reporter, cycloheximide protein synthesis inhibition counterscreen | max response, %; in the data active means max response mostly above about 13%, no sharp cut-off; inactive means mostly below about 14%; further: read at 38.3 µM for the half of the compounds with a filed dose; 0% is about no effect
Numbers without * were called inactive; ? = inconclusive; · = not tested or not shown; [ ] = dose if it differs, or a comment. Unless noted, the call rests on the fitted dose curve; in most records, active means well fitted inhibition curve with a large enough effect; inconclusive means small, poorly fitted or top-dose-only effect, or another doubt; inactive means no such curve, though single readings can be large or run the other way.

SMILES | Pf growth 96h | Shiga inhibitor | Pf growth 48h | HCMV inh | Cycloheximide cs
CC(=O)c1cccc(-c2ccnc3c2CC(C(=O)Nc2cccc(OC(F)(F)F)c2)O3)c1 (configuration not stated) | · | · | · | -24 | ·
CCCn1c(C)cc(C(=O)COC(=O)c2ccc(Cl)c(S(=O)(=O)N3CCCC3)c2)c1C | ? | 142* | -17% | 23 | 31*
Cc1nn(C)c(C(=O)Nc2c(C)nn(Cc3c(F)c(F)c(F)c(F)c3F)c2C)c1Br | ? | -5 | -10% | 53 | 1
CCC(CC)C(=O)Nc1cc(-c2ccccc2F)nn1-c1ccccc1 | · | · | · | -10 | ·
CC1(C)N=C(N)N=C(N)N1c1cccc(CC(=O)Nc2ccccc2)c1 | · | · | · | -82* | ·
CCOC(=O)c1c(C)n(-c2ccccc2)c2ccc(OC(=O)COc3ccc(Cl)cc3)cc12 | · | · | · | 0 | ·
CCOC(=O)/C(O)=C/c1ncc(C(F)(F)F)cc1Cl | 30% | 43 | 37% | -5 | 2
Cc1ccc(Nc2nc(N3CCOCC3)c3ccccc3n2)cc1 | 10µM* | -17 | · | -32 | 6
CCOC(=O)COc1ccc2c(c1)c(C(C)=O)c(C)n2-c1ccc(OC)cc1 | 2% | 145* | -16%[0.00184 µM] | 10 | 63
O=C1CCCCCN1CP(=O)(O)CN1CCCCCC1=O | 8% | -5 | 4% | -39 | -1
O=C(/C=C/Nc1ccc(F)cc1)c1ccco1 | · | 67* | 279% | 59 | 35*
CCOC(=O)c1c(NC(=O)CC)sc2c1CCN(Cc1ccccc1)C2 | 14% | -4 | ? | -1 | -4
C#C[C@]1(O)CC[C@H]2[C@H]3[C@H](CC[C@@]21C)C1=C(CC(=O)CC1)C[C@@H]3C | -26% | · | -5% | · | ·
O=C(/C=C/c1ccc(Cl)cc1)NCc1ccco1 | ? | 94* | -30% | -64* | 25*
Cc1ccc(N=C2SC(C(=O)Nc3ccc(OC(F)(F)F)cc3)C(N)=C2C(=O)Nc2c(C)cc(C)cc2C)cc1 (configuration not stated) | 12µM* | 13 | ? | ? | -2
COc1cc(C2C(=O)N(C3CCCCC3)CC(=O)N2C2CCCCC2)ccc1OC(C)C (configuration not stated) | · | · | · | -16 | ·
CC(=O)Nc1cccc(NC(=O)Cc2nc(-c3ccccc3)sc2-c2ccc(C)cc2)c1 | ? | 130* | ? | -5 | 20*
CCOc1cc(S(=O)(=O)N2CCN(CC)CC2)ccc1Cl | ? | -5 | 9% | 6 | 8
CN1CCCN(C(=O)/C=C/c2ccc(F)cc2)CC1 | 49% | 9 | 28% | 9 | 16*
Cc1ccc(NC(=O)CCN2CCCCC2)cc1 | -10% | 41* | 172% | -14 | 29*
CCC(C(=O)NCc1ccc(C)cc1)c1ccccc1 (configuration not stated) | 15µM* | · | -22% | -21 | 4
Cc1ccc(CN2CCNC(=O)C2CC(=O)N(C)Cc2cnccn2)cc1 (configuration not stated) | 13µM* | 35 | 28% | 0 | -1
COc1ccccc1C(=O)Nc1ccc2c(c1)nc1n2CCSC1 | 107% | 60* | 68% | 8 | 24*
C=CCNC(=S)/N=c1/ccccn1CCC | -2% | -32 | 0% | -107* | -2
Cc1cccc(C)c1NC(=O)N1CCN(c2nc3ccccc3s2)CC1 | · | 24 | -12% | -70* | 1
SMILES | Pf growth 96h | Shiga inhibitor | Pf growth 48h | HCMV inh | Cycloheximide cs
O=C(CS(=O)(=O)c1c[nH]c2ccccc12)N1CCc2ccccc21 | 47% | 9 | 60% | 17 | -2
CCCn1cc(CN2CCCC(C(=O)c3cccc(OC(C)C)c3)C2)c(C)n1 (configuration not stated) | 16% | 11 | ? | -23 | -4
CCOc1cc(/C=C(/C#N)C(=O)Nc2ccc(O)cc2)cc(Br)c1O | 1% | 12 | -19% | -61* | -2
Cc1ccnc(NCc2cccc3ccccc23)c1 | 363% | -1 | -6% | 18 | 11
COc1ccc(OC)c(-c2csc(NC(=O)Cc3ccccc3)n2)c1 | ? | 45 | ? | 23 | 24
O=C(CSc1nc(Nc2ccccc2)nc(N2CCOCC2)n1)Nc1ccc([N+](=O)[O-])cc1 | · | 3 | 12µM* | 102 | -1
O=[N+]([O-])c1cccc(-c2cn(-c3ccccc3)c(=S)[nH]2)c1 | -6% | 20 | ? | 89 | 6
COc1ccc(-c2sc(Nc3ccccc3)n[n+]2-c2ccc(F)cc2)c(C)c1C | 10µM* | -12 | ? | -9 | 2
Cc1onc(-c2ccccc2Cl)c1C(=O)NCc1ccccn1 | · | -5 | -6% | 55 | -3
Cc1nnc(NC(=O)c2nc(SCc3ccccc3F)ncc2Cl)s1 | · | · | · | 31 | ·
COc1ccc(-n2c(=S)[nH]c3cc(C(=O)NCCCN4CCCC4=O)ccc3c2=O)cc1OC | -26% | -13 | · | -99* | -4
Brc1ccc(NC(c2ccccc2)c2ccncc2)cc1 (configuration not stated) | 7% | 14 | 0% | -4 | 5
O=C(O)c1ccc(CNCc2ccc(Cl)cc2)s1 | · | · | · | -12 | ·
COC(=O)[C@@H]1[C@@H](CO)[C@@H]2Cn3c(ccc(Br)c3=O)[C@H]1N2Cc1cc(F)ccc1F | · | · | · | 54 | ·
CCOc1ccc2c(c1)sc(N)[n+]2Cc1cc(C)cc2cccnc12 | 1.9µM* | -14 | 9.3µM* | -12 | -7
O=C1/C(=C/c2ccccn2)SC(=S)N1Cc1ccccc1 | 2% | -5 | 9% | 17 | 0
O=C(OCCOc1cccc(Cl)c1)C1CCN(S(=O)(=O)c2ccccc2)CC1 | 0% | 12 | -2% | -3 | -1
CCOC(=O)C1=CC[C@@H](c2ccccc2)N(S(=O)(=O)c2ccc(C)cc2)[C@H]1/C=C/c1ccccc1 | · | · | · | -35 | ·
COc1ccc(-c2cc(C(=O)N3CC(C)CC(C)C3)c3ccccc3n2)cc1OC (configuration not stated) | 10µM* | · | ? | -5 | ·
Cc1ccc(S(=O)(=O)/N=C2\C(=O)c3ccccc3C([O-])=C2n2cc[n+](CCC(C)C)c2)cc1 | 3.3µM* | -2 | 13µM* | · | 2
O=c1ccn([C@@H]2O[C@H](CNCc3c(OCc4ccccc4F)ccc4ccccc34)[C@@H](O)[C@H]2O)c(=O)[nH]1 | · | · | · | -35 | ·
